Experimental data as given in PubChem BioAssay AID1030 (National Center for Advancing Translational Sciences (NCATS), 2008).
About 16,000 (7.3%) of roughly 220,000 compounds were called active. Roughly 25% stayed inconclusive and do not appear here. The sample as a whole holds a higher share of actives than the screen did. A number with no mark means an inactive call. Calls follow the shape of the dose curve; as a rule, active = well fitted inhibition curve with a large enough effect (not every such curve was filed as active); inconclusive = small, poorly fitted or top-dose-only effect, or another doubt; inactive = no such curve, though single readings can be large or run the other way.

Target: Aldehyde dehydrogenase 1A1 (Homo sapiens) (UniProt P00352)
Assay: qHTS Assay for Inhibitors of Aldehyde Dehydrogenase 1 (ALDH1A1);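 as to activity, negative = inhibition: plate controls were no enzyme wells and a reference inhibitor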
Conditions: Purified ALDH1A1, NADH fluorescence, propionaldehyde substrate; series mostly up to 75.3 µM; activity, negative = inhibition: at the top concentration
Potency is read from the fitted curve at half-maximal effect.

Sequence of Aldehyde dehydrogenase 1A1 (Homo sapiens) (P00352 whole entry, looked up): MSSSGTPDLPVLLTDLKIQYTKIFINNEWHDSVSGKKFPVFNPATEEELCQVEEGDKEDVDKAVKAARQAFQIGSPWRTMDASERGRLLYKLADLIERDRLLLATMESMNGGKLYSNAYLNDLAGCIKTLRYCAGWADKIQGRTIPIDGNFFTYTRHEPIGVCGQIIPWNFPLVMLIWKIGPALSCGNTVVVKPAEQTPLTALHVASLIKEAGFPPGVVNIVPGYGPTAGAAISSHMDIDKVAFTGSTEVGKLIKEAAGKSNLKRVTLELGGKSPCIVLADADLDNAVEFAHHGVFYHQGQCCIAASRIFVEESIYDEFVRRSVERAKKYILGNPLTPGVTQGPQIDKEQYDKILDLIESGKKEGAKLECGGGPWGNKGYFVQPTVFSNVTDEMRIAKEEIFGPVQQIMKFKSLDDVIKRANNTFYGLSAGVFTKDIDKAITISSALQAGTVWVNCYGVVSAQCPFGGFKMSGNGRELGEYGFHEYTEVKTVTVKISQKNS

| SMILES | activity, negative = inhibition | Potency |
| --- | --- | --- |
| CN1CCN(S(=O)(=O)c2ccc(N3CCN(S(=O)(=O)c4cccs4)CC3)nc2)CC1 | -7.82% | – |
| COc1ccc(NC(=O)CCNS(=O)(=O)c2ccc3c(c2)c(=O)n(C)c(=O)n3C)cc1OC | 4.29% | – |
| COC(=O)c1sccc1NC(=O)c1csc2c1CCCC2 | – | 22.4 µM (active) |
| CC(C)[C@@H]1NC(=O)c2cc([N+](=O)[O-])cc(I)c2NCCC[C@@H](C(=O)NC(CC(=O)O)C(N)=O)NC(=O)[C@H](CO)NC1=O (some centres undefined) | 3.65% | – |
| CC(C)(C)C(=O)/C(C#N)=C/c1ccc(O)cc1 | – | 1.58 µM (active) |
| COc1ccc(CN(C)Cc2nc3cc(OC)c(OC)cc3c(=O)[nH]2)c(OC)c1 | 6.82% | – |
| O=C1CC(=O)Nc2cc(S(=O)(=O)N3CCN(c4cccc(C(F)(F)F)c4)CC3)ccc2N1 | -2.99% | – |
| Cc1cc2c(cc1C)[n+](C)cn2CC(O)COCC1CC=CCC1 (centres undefined) | -2.51% | – |
| Nc1[nH][nH]c(=O)c1N=Nc1ccc2c(c1)OCO2 | 1.87% | – |
| Cc1ccc(S(=O)(=O)Cn2nnnc2CN2CCN(Cc3ccc4c(c3)OCO4)CC2)cc1 | -8.22% | – |
| CCc1nnc(NC(=O)CSc2nc3c(c(=O)n2-c2ccccc2OC)SCC3)s1 | – | 22.4 µM (active) |
| CN(C)c1ccc(C2Nc3ccccc3C(=O)N2NS(=O)(=O)c2ccccc2)cc1 (centres undefined) | – | 25.1 µM (active) |
| O=C(Cn1ncc(N2CCCC2)c(Br)c1=O)c1ccc(Cl)cc1 | 1.58% | – |
| CC(Oc1ccc(Br)cc1Br)C(=O)NC1CCCC1 (centres undefined) | -5.26% | – |
| O=C(Nn1cnc2ccccc2c1=O)c1ccc([N+](=O)[O-])cc1Cl | 2.25% | – |
| COc1ccc2c(c1)O[C@@H](c1ccc3c(c1)OCO3)[C@H](OC(=O)NCc1ccco1)C2=O | -7.76% | – |
| O=C(COC(=O)c1ccc2c(c1)OCCO2)NCc1ccccc1 | 2.29% | – |
| CC(C)n1c(=O)[nH]c2cc(C(=O)Nc3ccccc3)ccc21 | 6.98% | – |
| COC(=O)c1cc(NC(=O)c2nn(C)c(=O)c3ccccc23)cc(C(=O)OC)c1 | -2.63% | – |
| COc1cc(NC(=O)CSc2nnc3ccc(-c4ccncc4)nn23)cc(OC)c1 | 10.7% | – |
| CCOc1ccc(N2C(=O)Nc3ccccc3C2(O)C(=O)NCc2ccco2)cc1 (centres undefined) | -5.74% | – |
| CCOC(=O)c1oc2c(CN3CCN(CCO)CC3)c(O)c(CC)cc2c(=O)c1-c1nc2ccccc2s1 | – | 28.2 µM (active) |
| OCCNCCOc1ccc(Cl)c(Cl)c1 | -8.88% | – |
| CCOc1ccc(C(=O)Nc2cccc(SC)c2)cc1 | 2.45% | – |
| O=C(CCc1ccccc1)NCCc1cccs1 | 2.95% | – |
| Cc1cccc(C(=O)OC(C)CN2CCN(C)CC2)c1 (centres undefined) | 3.82% | – |
| CCOC(=O)C1C/C(=C\C(C)=O)c2cccc(C(F)(F)F)c2O1 (centres undefined) | -5.96% | – |
| O=C(NCCOCc1ccc(Cl)cc1)c1ncn[nH]1 | 10.1% | – |
| CCN1CCN(C(=O)CN(C)S(=O)(=O)c2ccc3ccccc3c2)CC1 | -8.69% | – |
